Inconclusive results are not listed. A call without a number means that no potency is given here. Calls of active or inactive are those of the source. Unless noted, the call rests on the fitted dose curve; in most records, active means well fitted curve in the direction sought with a large enough effect; inconclusive means small, poorly fitted or top-dose-only effect, or another doubt; inactive means no such curve, though single readings can be large; an effect the other way counts as inactive or inconclusive.
Tests used:
[1] = qHTS assay to identify small molecule inhibitors of chordoma cells - UCH-1 (AID 1259355); further: nearly all actives have a fitted effect of over 55% in size; further: potency means the concentration at half of the fitted maximal effect; series mostly up to about 46 µM
Method in brief: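 Seed 800 cells per well; incubate overnight at 37 C, 5% CO2. Add test compounds (15 concentrations), then the auranofin–topoisomerase-agent combination. Incubate 48hr, add CellTiter-Glo, wait 30min, read luminescence.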

[2] = qHTS assay to identify small molecule inhibitors of chordoma cells - UCH-2 (AID 1259356); further: potency means the concentration at half of the fitted maximal effect
[3] = P-glycoprotein substrates identified in KB-8-5-11 adenocarcinoma cell line, qHTS therapeutic library screen (AID 1346987); further: nearly all actives have a fitted effect of over 65% in size; further: potency means the concentration at half of the fitted maximal effect
Method in brief: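 Steps: plate 500 KB-8-5-11 cells/well in DMEM + 10% FCS (colchicine removed); pin compounds in dose-response; incubate 72 h, 37 degree C, 5% CO2; add CellTiter-Glo, 5 min; read luminescence.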

[4] = Natriuretic polypeptide receptor (hNpr1) antagonism - Pilot counterscreen GloSensor control cell line (AID 1347045; calls by dose curve; further: series mostly up to about 38 µM)
Method in brief: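 Luminescence was read before and 20 min after adding 50 uM SNP, which stimulates soluble guanylyl cyclase. The HEK293 cells expressing the GloSensor cGMP sensor had been preloaded with 2% reagent for 2 h and treated with compound.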

[5] = molecular target: Atrial natriuretic peptide receptor 1 (Homo sapiens) (UniProt P16066); assay: Natriuretic polypeptide receptor (hNpr1) antagonism - Pilot screen (AID 1347049; calls by dose curve;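 further: agonist-evoked cGMP luminescence read 20 min after hNppA addition; series mostly up to about 58 µM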)
Method in brief: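 Readout is cGMP-driven firefly luciferase luminescence in HEK293 cells carrying hNpr1 and a PDE5-domain GloSensor, read before and 20 min after 0.1 nM hNppA stimulation. Cells had 2% substrate reagent for 2 h and test compound for 30 min.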

Chain of Atrial natriuretic peptide receptor 1 (Homo sapiens) (P16066 whole entry, looked up): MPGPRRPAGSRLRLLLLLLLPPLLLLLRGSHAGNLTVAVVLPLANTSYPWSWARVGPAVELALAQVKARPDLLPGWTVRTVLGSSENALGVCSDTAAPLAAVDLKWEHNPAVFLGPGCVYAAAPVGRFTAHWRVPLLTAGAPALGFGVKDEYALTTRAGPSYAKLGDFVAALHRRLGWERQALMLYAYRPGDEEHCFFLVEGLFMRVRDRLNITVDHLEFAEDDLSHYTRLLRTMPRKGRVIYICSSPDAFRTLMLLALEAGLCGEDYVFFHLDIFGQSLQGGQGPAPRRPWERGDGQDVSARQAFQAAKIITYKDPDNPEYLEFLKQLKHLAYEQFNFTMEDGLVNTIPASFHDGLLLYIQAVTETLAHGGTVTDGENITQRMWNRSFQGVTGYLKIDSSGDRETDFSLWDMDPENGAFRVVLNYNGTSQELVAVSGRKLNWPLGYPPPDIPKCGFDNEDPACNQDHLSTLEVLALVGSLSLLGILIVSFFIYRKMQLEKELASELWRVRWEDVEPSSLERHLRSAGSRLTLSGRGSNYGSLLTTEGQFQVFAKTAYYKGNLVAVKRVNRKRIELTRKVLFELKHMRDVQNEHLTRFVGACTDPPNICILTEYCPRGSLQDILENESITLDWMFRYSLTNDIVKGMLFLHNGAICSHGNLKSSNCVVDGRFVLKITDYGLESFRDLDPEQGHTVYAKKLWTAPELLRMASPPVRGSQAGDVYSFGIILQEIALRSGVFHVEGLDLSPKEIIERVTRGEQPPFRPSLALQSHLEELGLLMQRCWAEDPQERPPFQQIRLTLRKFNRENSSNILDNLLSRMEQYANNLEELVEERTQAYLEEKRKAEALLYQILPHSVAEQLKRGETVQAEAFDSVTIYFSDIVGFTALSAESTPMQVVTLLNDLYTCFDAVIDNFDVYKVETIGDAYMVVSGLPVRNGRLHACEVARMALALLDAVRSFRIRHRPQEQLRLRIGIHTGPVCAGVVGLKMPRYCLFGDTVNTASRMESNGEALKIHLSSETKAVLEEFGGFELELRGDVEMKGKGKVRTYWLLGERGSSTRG

SMILES	Potency [1]	Potency [2]	Potency [3]	outcome [4]	outcome [5]
CC(C)=C[C@@H]1[C@@H](C(=O)OCc2coc(Cc3ccccc3)c2)C1(C)C	inactive	inactive	inactive		
Oc1c(Br)cc(Br)cc1Br	inactive	inactive	inactive		
CN(C)C(=O)Oc1cc(OC(=O)N(C)C)cc(C(O)CNC(C)(C)C)c1 (stereo not given)		inactive	inactive		
C[C@@H]1O[C@@H](O[C@@H]2C=C3CC[C@@H]4[C@H](CC[C@]5(C)[C@@H](c6ccc(=O)oc6)CC[C@]45O)[C@@]3(C)CC2)[C@H](O)[C@H](O)[C@H]1O	100 nM (active)	24.8 nM (active)	19.7 nM (active)		
COP(=O)(OC)C(O)C(Cl)(Cl)Cl (stereo not given)	inactive	inactive	inactive		
C[C@]12Cc3nonc3C[C@@H]1CC[C@@H]1[C@@H]2CC[C@@]2(C)[C@H]1CC[C@]2(C)O	inactive	inactive	5800 nM (active)		
CC(C)(C)OC(=O)c1ncn2c1[C@@H]1CCCN1C(=O)c1c(Br)cccc1-2	inactive	inactive	inactive		
COc1ccc(CN2CCNCC2)c(OC)c1OC	inactive	inactive	inactive		
Cc1ccc(N=CN(C)C=Nc2ccc(C)cc2C)c(C)c1	inactive	inactive	inactive		
O=c1n(Cl)c(=O)n(Cl)c(=O)n1Cl	inactive	inactive	inactive		
OC(O)C(Cl)(Cl)Cl		inactive	inactive		
CNC(=O)Oc1cccc2ccccc12	inactive	inactive	inactive		
C[C@@H]1CN(C2CCC(C#N)(c3ccc(F)cc3)CC2)CC[C@]1(C(=O)O)c1ccccc1 (stereo not given in full)		inactive	inactive		
CC(C)C(Br)C(=O)NC(N)=O (stereo not given)	inactive	inactive	inactive		
C[C@]12CC[C@H](O)CC1=CC[C@@H]1[C@@H]2CC[C@]2(C)C(=O)CC[C@@H]12		inactive	inactive		
Clc1ccc(CO/N=C(\Cn2ccnc2)c2ccc(Cl)cc2Cl)c(Cl)c1		inactive			
Nc1ccc(N)cc1	inactive	inactive	inactive		
ClC1=C(Cl)C2(Cl)C(CBr)CC1(Cl)C2(Cl)Cl (stereo not given)	inactive	inactive	inactive		
C[C@H](N)[C@H](O)c1ccc(O)c(O)c1	inactive	inactive	inactive		
CCCC[N+]1(C)[C@@H]2CC(OC(=O)[C@H](CO)c3ccccc3)C[C@H]1[C@@H]1O[C@@H]12 (stereo not given in full)	inactive	inactive	inactive		
C[N+](C)(C)CCOC(=O)C(O)(c1ccccc1)c1ccccc1	inactive	inactive	inactive		
C[N+]1(C)[C@@H]2CC[C@H]1CC(OC(=O)C(CO)c1ccccc1)C2 (stereo not given in full)	inactive	inactive	inactive		
CCC1(c2cccc(O)c2)CCCCN(C)C1 (stereo not given)	inactive	inactive	inactive		
COc1ccc(C(=O)N2CCCC2=O)cc1	inactive	inactive	inactive	inactive	inactive
NC(=O)CN1CCCC1=O				inactive	inactive
